According to PubChem BioAssay AID1508622 (National Center for Advancing Translational Sciences (NCATS), 2021):
The source made the active and inactive calls. Calls follow the shape of the dose curve; as a rule, active = well fitted activation curve with a large enough effect; inconclusive = small, poorly fitted or top-dose-only effect; inactive = no such curve, though single readings can be large or run the other way.

Experiment: Confirmatory qHTS for Identification of Small Molecule Activators of Huntingtin-Antisense Promoter Activity
Details: HEK293 HTT-AS promoter firefly luciferase reporter, 24 h; series mostly up to 57.5 µM; activity change, positive = activation: at the top concentration
From the text: Assay Provider: Russell L. Margolis M.D.
Department Neurology, Johns Hopkins University School of Medicine, Baltimore, MD
Huntington's Disease (HD) is a neurodegenerative disorder caused by a CAG repeat expansion in exon 1 of huntingtin (HTT). While there are currently no disease-modifying treatments for HD, recent efforts have focused on development of nucleotide-based therapeutics to lower HTT expression. As an alternative to siRNA or oligonucleotide methods, we hypothesized that suppression of HTT expression might be accomplished by small molecules that either (1) directly decrease HTT expression by suppressing HTT promoter activity or (2) indirectly decrease HTT expression by increasing the promoter activity of HTT-AS, the gene antisense to HTT that appears to inhibit expression of HTT.
We developed and employed a high throughput screen for modifiers of HTT and HTT-AS promoter activity using luminescent reporter HEK293 cells; of the 52,041 compounds tested, we identified 898 replicable hits. We used a rigorous stepwise approach to assess compound toxicity and the capacity of the compounds to specifically lower huntingtin protein in 5 different cell lines, including HEK293 cells, HD lymphoblastoid cells, mouse primary neurons, HD iPSCs differentiated into cortical-like neurons, and HD hESCs. We found no compounds which were able to lower huntingtin without lowering cell viability in all assays, though the potential efficacy of a few compounds at non-toxic doses could not be excluded.
SEQUENCE No. (1, 2, 3, etc.); […] (e.g., Cells, Incubation, Reagent, etc.); VALUE and DESCRIPTION.
1; Reagent; 4 uL; 2,500 Hek293 luciferase reporter cells per wells
3; Compound; 23 nL; Control inhibitor / compound library
5; Reagent; 2.5 uL; Firefly Luc reagent; Dual-Glo Luciferase Reporter Assay System (Promega)
6; Time; 10 min; room temperature incubation
7; Detection; Luminescence; FLuc
NOTES (numbers refer to sequence above)
1; High-throughput screening, measuring luminescence from a Hek293 luciferase reporter, was performed in 1,536 well white-walled tissue-culture treated plates. 2,500 cells were plated in 4 uL of Opti-MEM per well using a Multidrop Combi Reagent Dispenser (ThermoFisher).
2; Assay plates were cultured for 24 hours.
3; Control inhibitor (PTC124; final concentration of 50 uM) and compound library (at final concentrations of 460 nM - 57.5 uM) were added to the assay plate using the Kalypsis Pintool Robotic System equipped with 1536 pinheads.
4; Cells were then incubated for 24 hours at 37C prior to luminescence measurements.
5; In all cases, luminescence was measured using the Dual-Glo Luciferase Reporter Assay System (Promega) following the manufacturer's instructions.
6; Room temperature incubation.
7; Luminescence signal was obtained using the PerkinElmer ViewLux plate reader. Results were normalized to vehicle control (0% activity) and zero RLU (-100% activity).
Potency is read from the fitted curve at half-maximal effect.

Activity change, positive = activation, inactive:
COc1ccc(S(=O)(=O)c2cc3cc(C(C)(C)C)cc(O)c3oc2=O)cc1 -42.7%, Cc1cccc(NC(=O)c2c(NC(=O)C(F)(F)F)sc3c2CCCCC3)c1 -96.1%, CC(C)Cn1c(-c2ccc(S(=O)(=O)N3CCCC3)cc2)csc1=Nc1ccccc1 -45.1%, O=C(Nc1cccc(Cl)c1)c1c(NC(=O)C(F)(F)F)sc2c1CCCC2 -91.7%, Cc1ccc(CN2CCCn3nc(C(=O)NCc4ccc(OC(C)C)cc4)cc3C2=O)cc1 -86.8%, CN1CCCC(n2nc(Cc3ccc(Cl)cc3)c3ccccc3c2=O)CC1 (stereo not given) -9.68%, CN(C)c1ccc(C(=C2C=CC(=[N+](C)C)C=C2)c2ccc(N(C)C)cc2)cc1 -95.6%, CCOC(=O)c1cc(C)n(CC2CCC(C(=O)Nc3ccc(Cl)cc3)CC2)c1C (stereo not given) -95.2%, CCOC(=O)c1ccc(N2C(=O)c3[nH]nc(-c4ccccc4)c3C2c2cccs2)cc1 (stereo not given) -63.4%, COc1ccccc1C(=O)Nc1nc2n(n1)C(c1ccc(F)cc1)C=C(c1ccc(Cl)cc1)N2 (stereo not given) -13.7%, COc1ccc(NC(=O)Cn2nc(C(F)(F)F)c3c2CCCC3)cc1OC -53.1%, CCOc1cc(CNC(=O)c2sc3ncnc(N(C)C4CCCCC4)c3c2C)ccc1OC -26.3%, Cn1c(=O)c2sccc2n2c(CCCC(=O)Nc3ccc(Oc4ccc(Cl)cc4)cc3)nnc12 -57.8%, Cc1ccc(-c2nnc(Nc3ccc(F)cc3)c3ccccc23)cc1S(=O)(=O)NC(C)C -23.9%, COc1ccc(C2(CNC(=O)C(=O)Nc3cccc(C(F)(F)F)c3)CCCC2)cc1OC -9.16%, COc1cc(Br)c(C2CC(=O)Nc3cc4c(cc32)OCCO4)cc1OC (stereo not given) -54.1%, Cc1nc(-c2ccc(S(=O)(=O)Nc3ccc(C)c(N(C)C)c3)cc2)co1 -93.7%, COc1ccc(NS(=O)(=O)c2ccc3c(c2)CC(C)N3C(=O)C2CCC2)cc1OC (stereo not given) -94.3%, COC(=O)C1=C(C)NC(C)=C(C(=O)OCC(C)=O)C1c1ccccc1[N+](=O)[O-] (stereo not given) 43.9%, CC(=O)N1CCCc2cc(S(=O)(=O)N(C)CC(=O)Nc3cccc(Cl)c3C)ccc21 -37.9%, CC1Cc2cc(S(=O)(=O)N(Cc3ccccc3)C(C)C)ccc2N1C(=O)C1CCC1 (stereo not given) -68.9%, COc1ccc(-c2ccc3ncc4c(c3c2)n(-c2ccc(N3CCNCC3)c(C(F)(F)F)c2)c(=O)n4C)cn1 -1.58%, COc1ccc(NC(=O)Cn2c(SCc3ccc(F)cc3)nc3cccnc32)cc1OC -27.2%, CC(C)Oc1ccc(CNC(=O)C2CCN(C(=O)N3CCOc4ccc(Cl)cc43)CC2)cc1 -46.3%, COc1ccccc1NC(=O)c1ccc(-c2nc(COc3ccc(C)cc3)c(C)o2)cc1 -54.7%, Cc1cc(NC(=O)c2cc(Cl)ccc2Cl)ccc1-c1cc2ccccc2oc1=O -43.5%, Cc1ccc(Cn2cc(/C=C(/C#N)C(=O)Nc3cccc(Cl)c3)c3ccccc32)cc1 -48.6%, CCN(CCCNC(=O)CSc1cc(=O)n(CC)c2ccccc12)c1ccccc1 -10.4%, COC(=O)c1c(C)oc2ccc(N(C(=O)c3ccncc3)S(=O)(=O)c3cc(C)c(C)cc3C)cc12 -93.4%, N#CC[C@H](C1CCCC1)n1cc(-c2ncnc3[nH]ccc23)cn1 -0.0278%, O=C(Nc1ccc(F)c(Cl)c1)C1CCN(S(=O)(=O)c2ccc3c(c2)CCCN3C(=O)C2CCC2)CC1 -22.8%, Cn1cnc(S(=O)(=O)N2CCC(C(=O)Nc3ccc(Cl)c(C(F)(F)F)c3)CC2)c1 -54.1%, O=C1CSC2(C(=O)N(Cc3cccc(C(F)(F)F)c3)c3ccccc32)N1c1ccc(F)c(F)c1 (stereo not given) -57.6%, COc1ccccc1NC(=O)CSc1oc(-c2ccccc2)nc1S(=O)(=O)c1ccccc1 -21.1%, CCc1ccc(NC(=O)c2cc(S(=O)(=O)N3CCCCCC3)ccc2F)cc1 -22.9%, CCCC(O)c1nc2ccccc2n1CCCCOc1ccc(OC)cc1 (stereo not given) -43.5%, COc1ccc(N2CCN(C(CNC(=O)c3ccc(C)cc3)c3ccc4c(c3)OCO4)CC2)cc1 (stereo not given) -26.2%, COc1ccc(-c2nc(CSCC(=O)N3CCN(c4cc(Cl)ccc4C)CC3)c(C)o2)cc1 -93.9%

Potency, active:
CN(C)c1ccc(C(=O)NCCCCCCC(=O)NO)cc1 30.1 µM, CCc1ccc2c(c1)-c1ccccc1S(=O)(=O)N2CC(=O)N1CCCCC1 9.53 µM
